Assay results as given in PubChem BioAssay AID926 (National Center for Advancing Translational Sciences (NCATS), 2007).
Values joined by “and” are separate entries in the source; they are usually repeats but may differ in a detail not shown here. Equal entries are not always repeated. Hit rate of the full screen: of about 73,000 compounds, about 350 (0.48%) were called active. Inconclusive results (about 17%) are left out. Calls follow the shape of the dose curve; as a rule, active = well fitted activation curve with a large enough effect in the main read-out, with a control signal flat (not every such curve was filed as active); inconclusive = small, poorly fitted or top-dose-only effect, or a change in a side signal; inactive = no such curve, though single readings can be large or run the other way; reference of the percent scale not stated here. Shown is part of a subset that was picked to be rich in actives. More than one record can exist for a structure, and the calls need not agree.

Assays:
[1] = qHTS Assay for Agonists of the Thyroid Stimulating Hormone Receptor; details: HEK293-CNG-TSHR cells, membrane potential dye, cAMP; measured here: parental cells max response
Description: (§1) NIH Chemical Genomics Center [NCGC]
(§2) NIH Molecular Libraries Screening Centers Network [MLSCN]
(§3) PI Name: Dr. Marvin Gershengorn, NIH
(§4) Thyroid Stimulating Hormone Receptor
(§5) TSH is an alpha/beta heterodimeric glycoprotein hormone secreted from the anterior pituitary gland which belongs to the glycoprotein hormone family. The actions of TSH are mediated by a seven-transmembrane receptor, which upon TSH binding couples preferentially to the G-alpha (s) protein (Gs), resulting in activation of adenylate cyclase and increase in cyclic adenosine 3', 5' monophosphate (cAMP). The TSH receptor (THSR) is mainly expressed in thyroid follicular cells and regulates their growth and function. Recombinant TSH is used to activate TSHR in patients with thyroid cancer receiving thyroid hormone suppression therapy and to screen for residual tumor after surgery, but it is expensive and must be administered intramuscularly. An orally active small molecule TSHR agonist would serve as an invaluable research tool for studying TSHR pharmacology and physiology, and would have multiple advantages in therapeutic settings. However, no selective small molecule agonist of the TSH receptor exists, and no small molecule screen for TSHR agonists has ever been reported.
(§6) This cell based assay utilized a cyclic nucleotide gated ion channel (CNG) as a biosensor for cAMP induction by potential TSHR agonists.
(§7) HEK 293 cells stably expressing the TSHR as well as a modified CNG were purchased from BD biosciences. Stimulation of cAMP production causes the CNG to open and subsequent membrane depolarization to occur. A fluorescent membrane potential dye (BD biosciences) was utilized to detect cAMP stimulation in TSHR cells.
(§8) The cells were maintained in DMEM medium (Invitrogen) containing 10 % FBS (Hyclone), 100 units/ml Penicillin, 100 ug/ml Streptomycin (Invitrogen), and 250 ug/ml Geneticin (Invitrogen) and 1 ug/ml Puromycin (Invitrogen) at 37C in 5% CO2. HEK 293 cells expressing CNG but without TSHR (parental cells) were used in concert to control for compounds signaling through endogenous receptors and targets of HEK 293 cells.
(§9) NCGC Assay Protocol Summary:
(§10) High Throughput Screening. Freshly passaged cells (TSHR or parental) were dispensed into 1536-well assay plates at 4 ul/well in DMEM containing phenol red (Invitrogen), 10% FCS (Hyclone), and 100 units/ml Penicillin, 100 ug/ml Streptomycin (Invitrogen) and incubated at 37 C with 5% CO2 for 20 to 36 hrs before the robotic screening. The screen was initiated by addition of 4 ul/well membrane potential dye containing 100 uM RO 20-1724 (Sigma Aldrich), followed by 60 min incubation at room temperature to allow for dye equilibration across the cell membrane. 23 nl/well compound or control was then added to the assay plates, which were incubated for additional 30 min before reading a Envision fluorescence plate reader (Perkin Elmer) in bottom-read mode for fluorescence intensity (emission at 590 nm).
(§11) Keywords: Thyroid-stimulating hormone TSH, TSHR, TSHR agonist, quantitative high throughput screening, qHTS, HTS, probe identification, CNG, cAMP, cyclic nucleotide gated ion channel PubChem

[2] = target: Thyrotropin receptor (Homo sapiens) (UniProt P16473); assay: as above; details: HEK293-CNG-TSHR cells (CNG channel as cAMP sensor), membrane potential dye, cAMP; series mostly up to 57.1 µM
Description: as §1, §2, §3, §4, §5, §6, §7, §8, §9, §10, §11
Potency is read from the fitted curve at half-maximal effect.

Sequence of Thyrotropin receptor (Homo sapiens) (P16473 whole entry, looked up): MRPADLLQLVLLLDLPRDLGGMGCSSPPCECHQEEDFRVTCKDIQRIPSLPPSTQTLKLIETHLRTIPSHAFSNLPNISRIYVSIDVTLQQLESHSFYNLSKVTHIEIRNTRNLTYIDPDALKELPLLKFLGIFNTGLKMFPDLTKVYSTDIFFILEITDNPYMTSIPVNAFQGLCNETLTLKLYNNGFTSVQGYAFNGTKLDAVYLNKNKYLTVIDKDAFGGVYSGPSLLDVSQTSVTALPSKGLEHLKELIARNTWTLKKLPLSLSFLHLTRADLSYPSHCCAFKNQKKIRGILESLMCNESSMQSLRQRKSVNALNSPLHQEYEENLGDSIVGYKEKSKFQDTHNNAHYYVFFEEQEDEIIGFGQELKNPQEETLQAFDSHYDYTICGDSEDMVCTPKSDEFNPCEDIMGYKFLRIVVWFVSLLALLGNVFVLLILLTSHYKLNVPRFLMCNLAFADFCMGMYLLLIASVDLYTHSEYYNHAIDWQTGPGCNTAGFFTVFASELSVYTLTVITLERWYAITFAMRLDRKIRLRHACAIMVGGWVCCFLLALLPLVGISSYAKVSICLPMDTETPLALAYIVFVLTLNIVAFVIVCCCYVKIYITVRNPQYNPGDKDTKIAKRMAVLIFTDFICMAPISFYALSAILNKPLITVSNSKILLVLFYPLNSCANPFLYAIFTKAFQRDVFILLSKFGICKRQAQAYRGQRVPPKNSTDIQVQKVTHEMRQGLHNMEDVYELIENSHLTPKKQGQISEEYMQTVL

SMILES | activation [1] | Potency [2]
CN=C(NC#N)NCCSCc1nc[nH]c1C | 6.37% and -0.29% | inactive
C/C(=C\C=C/[C@@H](C)C(=O)O)[C@H]1CN[C@H](C(=O)O)[C@@H]1CC(=O)O | 10.5% | inactive
Clc1ccc([C@@H]2C[C@H]3CC[C@@H]2N3)cn1 | 5.78% | inactive
CCOC(=O)C1=C(C)OC(N)=C(C(=O)OC)C12C(=O)Nc1ccc(Br)cc12 (centres undefined) | 2.68% | inactive
C=CCN1C(=O)C2(C(C(=O)OCC)=C(N)Oc3c2c(=O)oc2ccccc32)c2ccccc21 (centres undefined) | -2.59% | 1000 nM (active)
CN1[C@H]2CC(OC(=O)[C@@H](CO)c3ccccc3)C[C@H]1[C@H]1O[C@H]12 (some centres undefined) | 8.99% | inactive
Clc1cccc(Cl)c1Cl | 22.7% | inactive
C[C@]12CC[C@H](O)C[C@@H]1CC[C@H]1[C@H]2CC[C@]2(C)C(=O)CC[C@@H]12 | -0.6% and 8.47% and 0.887% | inactive
CCOC(=O)CC1=C(C(=O)OCC)C2(C(=O)N1)C(C(=O)OC)=C(N)Oc1ccccc12 (centres undefined) | 2.69% | inactive
CNCC[C@H](Oc1ccc(C(F)(F)F)cc1)c1ccccc1 |  | inactive and 126 nM (active)
